Source: PubChem BioAssay AID1053127 (Broad Institute, 2014)
Measured potencies and affinities stand elsewhere. The source made the active and inactive calls.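 How the source made its calls: active means compounds whose fitted curve of lowered CTGF expression reaches half effect within a set concentration limit; inconclusive means flat moderate drop in CTGF, or unreliable curve fit; inactive means the rest.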

Assay: YAP1 overexpression rescue of CTGF inhibition – DLD1 cells, RT-qPCR, cherry-pick, mechanism study for YAP1 pathway inhibitor project, dose response (AID 1053127)
Conditions: DLD1 YAP1-overexpressing, CTGF mRNA qPCR, 24 h; series mostly up to 26 µM
In the case of `COc1cccc(-c2ccc([C@@H]3[C@H](CO)N4CCCCN(C(=O)Cc5ccncc5)C[C@@H]34)cc2)c1`, the outcome is reported as “inactive”.
With `COc1cccc(-c2ccc([C@H]3[C@@H](CO)N4CCCCN(C(=O)Cc5ccncc5)C[C@H]34)cc2)c1` the outcome was “inactive”.
In the case of `O=C(Cc1ccncc1)N1CCCCN2[C@@H](CO)[C@@H](c3ccc(C#Cc4ccccc4F)cc3)[C@@H]2C1`, the outcome is reported as “inactive”.
In the case of `O=C(Cc1ccncc1)N1CCCCN2[C@H](C1)[C@@H](c1ccc(C#Cc3ccccc3F)cc1)[C@@H]2CO`, the outcome is reported as “inactive”.
For `COc1cccc(-c2ccc([C@H]3[C@@H](CO)N4CCCCN(C(=O)Cc5ccncc5)C[C@@H]34)cc2)c1`, the outcome was “inactive”.
In the case of `COc1cccc(-c2ccc([C@@H]3[C@H]4CN(C(=O)Cc5ccncc5)CCCCN4[C@H]3CO)cc2)c1`, the outcome is reported as “inactive”.
In the case of `COc1cccc(-c2ccc([C@@H]3[C@@H](CO)N4CCCCN(C(=O)Cc5ccncc5)C[C@H]34)cc2)c1`, the outcome is reported as “inactive”.
With `O=C(Cc1ccncc1)N1CCCCN2[C@@H](CO)[C@H](c3ccc(C#Cc4ccccc4F)cc3)[C@@H]2C1` the outcome was “inactive”.
With `COc1cccc(-c2ccc([C@H]3[C@H](CO)N4CCCCN(C(=O)Cc5ccncc5)C[C@@H]34)cc2)c1` the outcome was “inactive”.
For `O=C(Cc1ccncc1)N1CCCCN2[C@H](CO)[C@H](c3ccc(C#Cc4ccccc4F)cc3)[C@H]2C1`, the outcome was “inactive”.
